ALDH1A1 block = blocks purified human ALDH1A1 activity; 7.3% of 220,000 active; AID 1030; Potency, µM (titrated, usually from 75.3 µM), without a hit: at the highest dose activity, negative = inhibition, hits mostly inhibitors; Purified ALDH1A1, NADH fluorescence, propionaldehyde substrate; P00352; active = well fitted inhibition curve with a large enough effect, not every such curve was filed as active; inconclusive = small, poorly fitted or top-dose-only effect, or another doubt; inactive = no such curve, though single readings can be large or run the other way;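 also: potency is read from the fitted curve at half-maximal effect; plate controls were no enzyme wells and a reference inhibitor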
PNC assembly inh = blocks assembly of the perinucleolar compartment; PC3M PTB-GFP, PNC prevalence imaging, 16 h; hits give low values; activity change (PNC), negative = inhibition, % at 10 µM; 3.1% of 140,000 active; AID 2417;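 active = readout at or below -70, meaning at least 70% loss of cells showing the perinucleolar compartment, a nuclear body marking cancer cells; inconclusive = readout between -30 and a set limit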;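 also: plate controls were DMSO wells for no effect and camptothecin positive control wells for full effect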
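Compounds are pinned in duplicate onto adhered PC3M cells stably expressing GFP-tagged PTB and incubated 16 h at 37 C. Cells are then fixed, nuclei stained with Hoechst, and PNC-positive cells counted.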
IMPase inh = membrane-permeable compound that blocks inositol monophosphatase. P97697. CHO-M1 cells, IP1 accumulation, HTRF TR-FRET ratio. inhibition (IP1 accumulation), % at 46.1 µM. 120,000 tested, under 10 active. AID 901; active = well fitted curve in the direction sought with a large enough effect in the signal ratio, not every such curve was filed as active; inconclusive = small, poorly fitted or top-dose-only effect, or a change in a side signal; inactive = no such curve, though single readings can be large or run the other way; the % refers to the signal ratio;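 also: cells stimulated with carbachol in lithium chloride buffer; plate controls were DMSO basal wells for no effect and reference inhibitor wells for full effect; higher means more IMPase inhibition seen as more IP1 and lower FRET ratio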
Target sequence (P97697 whole entry, looked up): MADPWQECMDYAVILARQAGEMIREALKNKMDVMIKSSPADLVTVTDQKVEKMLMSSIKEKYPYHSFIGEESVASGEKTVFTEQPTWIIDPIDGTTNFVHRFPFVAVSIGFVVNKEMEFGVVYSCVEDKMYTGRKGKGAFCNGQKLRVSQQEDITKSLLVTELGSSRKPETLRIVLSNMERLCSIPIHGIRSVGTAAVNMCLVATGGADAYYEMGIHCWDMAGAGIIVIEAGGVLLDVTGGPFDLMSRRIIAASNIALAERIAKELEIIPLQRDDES
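In this qHTS, compounds (final up to 46 uM) act on CHO-M1 cells that are then activated through the M1 receptor with carbachol, in pH 7.4 buffer containing 50 mM LiCl, for 30 min. IP1 accumulation is quantified by the IP-One immunoassay.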
IMPase Li cell = cell-permeable IMPase inhibitors with lithium potentiation; CHO-M1 cells, IP1 TR-FRET (IP-One), carbachol + lithium; Potency, µM (series often up to 59.4 µM), for inactives: at the top dose activity, negative = IMPase inhibition, hits mostly inhibitors; 0.35% of 210,000 active;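 also: IP1 builds up when IMPase is blocked and the TR-FRET signal falls; potency is read from the fitted curve at half-maximal effect; plate controls were basal vehicle for no effect and high inhibitor control for full effect; nearly all actives have a fitted effect of over 50% in size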
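Steps: plate 2000 CHO-M1 cells per well and culture 16–30 h; add compound and lithium; incubate 30 min, 37C; add d2-IP1 tracer and Eu cryptate anti-IP1 antibody in lysis buffer; read after 10 min at room temperature.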
HPGD inh = HPGD (human) dehydrogenase inhibition. purified HPGD, NADH fluorescence kinetic, PGE2 substrate. Potency, µM, inactives show at the highest dose activity change, negative = inhibition, hits mostly inhibitors. AID 894. 4.3% of 150,000 active; active = well fitted inhibition curve with a large enough effect, not every such curve was filed as active; inconclusive = small, poorly fitted or top-dose-only effect, or another doubt; inactive = no such curve, though single readings can be large or run the other way; also: potency is read from the fitted curve at half-maximal effect
Target sequence (P15428 whole entry, looked up): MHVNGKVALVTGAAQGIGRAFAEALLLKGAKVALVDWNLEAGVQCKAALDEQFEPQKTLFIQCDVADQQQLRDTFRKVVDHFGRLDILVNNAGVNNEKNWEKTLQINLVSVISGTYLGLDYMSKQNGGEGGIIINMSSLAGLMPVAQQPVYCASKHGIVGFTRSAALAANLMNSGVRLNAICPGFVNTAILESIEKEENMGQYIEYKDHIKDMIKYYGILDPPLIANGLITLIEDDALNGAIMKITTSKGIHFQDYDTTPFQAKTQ
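NADH formation kinetics: reaction with 30 uM PGE2 and 1 mM NAD+ (final), 20 nM enzyme, Tris-HCl pH 8 with Tween 20, after 15 min compound preincubation at room temperature. Fluorescence change, last versus first of five reads.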
12-hLO inh = inhibitors of human 12-lipoxygenase (ALOX12) | P18054 | purified 12-hLO, xylenol orange hydroperoxide absorbance | Potency, µM (series often up to 57.1 µM), for the others: at the highest dose activity change, negative = inhibition, actives largely listed as inhibitors | 0.12% of 150,000 active | AID 1452; also: potency is read from the fitted curve at half-maximal effect; nearly all actives have a fitted effect of over 55% in size
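Lipoxygenase turnover measured by absorbance at 573 and 405 nm after Fe-XO development. Human 12hLO 150 nM, arachidonate 40 uM, pH 7.0 Hepes buffer with detergent; 15 min compound preincubation, 30 min reaction.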
* = called active by the depositor; u = inconclusive; x = no result given; [ ] = remark or other dose. This is a sample that favours compounds with a hit; in the whole collection about 11% have one here. Unless noted, calls follow the shape of the dose curve; as a rule, active = well fitted curve in the direction sought with a large enough effect; inconclusive = small, poorly fitted or top-dose-only effect, or another doubt; inactive = no such curve, though single readings can be large; an effect the other way counts as inactive or inconclusive. Unless noted, % is scaled to controls: 0 for no effect and ±100 for the full control effect.

SMILES	ALDH1A1 block	PNC assembly inh	IMPase inh	IMPase Li cell	HPGD inh	12-hLO inh
O=C(CSc1ncn(-c2ccccc2)n1)N1CCN(c2ccccc2)CC1	14µM*	-18	5	23%[38.3 µM]	28µM*	-7%
c1ccc2c(-c3nnc4n3CCCCC4)c[nH]c2c1	-15%	-19	7	-14%[38.3 µM]	25µM*	7%
C=CCN1CCc2c(cc(O)c(O)c2Br)[C@H](c2ccccc2)C1	x	x	9	x	x	-26%
NS(=O)(=O)c1ccc(NC(=O)/C=C/c2ccco2)cc1	24µM*	x	x	3%	x	x
CCOC(=O)CNC(=O)O[C@H]1C(=O)c2cc(OC)ccc2O[C@@H]1c1ccc(OC)c(Br)c1	-3%	x	x	-1%	-9%	x
O=S(=O)(CCc1ccccc1)c1nnnn1-c1ccc(F)cc1Br	-34%	x	x	13%	-3%	x
N#Cc1ccc(CN2CC3(CCN(C(=O)c4cc(C(F)(F)F)cc(C(F)(F)F)c4)CC3)C2)cc1	8%	x	x	9%	-7%	0%
CCOc1cc(/C=C2/C(=O)ON=C2C)ccc1OCc1ccccc1F	5µM*	85	-1	26%[38.3 µM]	1.6µM*	-10%
Cn1c(=O)c2c(nc(N3CCOCC3)n2Cc2ccccc2)n(C)c1=O	x	x	1	x	x	x
Cc1noc(C)c1C(=O)N1CCC2(CCCN(C(=O)NC(C)C)C2)CC1	16%	x	x	2%	-8%	0%
O=C(NN1C(=O)C2C3C=CC(O3)C2C1=O)c1cccc(Br)c1 (configuration not stated)	28µM*	x	x	1%	x	x
COCCNC(=O)/C(C#N)=C1\N=C(N)c2ccccc21	u	7	x	6%	14µM*	1%
Cc1noc(/C=C/Nc2ccc(F)cc2F)c1[N+](=O)[O-]	1.3µM*	x	x	4%	x	x
OC(CNc1nc2ccccc2s1)c1ccccc1 (configuration not stated)	7%	-82*	-2	23%[38.3 µM]	10µM*	-1%
O=C(CSc1ccc2c(c1)OCCO2)NCC1CCCO1 (configuration not stated)	u	27	8	-13%[38.3 µM]	16µM*	0%
CCCCN(CC)Cc1ccc(CNC(=S)Nc2cccc(F)c2)o1	14µM*	x	x	-3%	x	x
O=C(c1cc2ccccc2oc1=O)N1CCN(c2ccc(Cl)cc2)CC1	x	x	8	x	x	x
O=S(=O)(Nc1ccc(Cl)cc1)c1ccc(N2CCOCC2)c(NC(=S)NCCN2CCOCC2)c1	8.9µM*	x	x	7%	x	x
C=CCCCCCCCCC(=O)O	2%	x	x	4%	-9%	-1%[0.00818 µM]
N#CCCn1c(=O)c(-c2ccc(Cl)cc2)nc2cnc(OCc3ccccc3)nc21	u	x	x	18%	u	0%
COc1ccc(Cl)cc1NC(=O)C(C)N(C)Cc1cccc(Cl)c1Cl (configuration not stated)	-4%	-101*	1	x	x	1%
CCC1C(=O)N=C(SCC(=O)Nc2ccc(C(=O)OC)cc2)NC1=O (configuration not stated)	3%	29	8	18%[38.3 µM]	14µM*	2%
Cc1cccc(C)c1OCC(=O)Nc1cccc(NC(=O)c2ccco2)c1	u	-119*	u	23%	-20%	0%
N#Cc1ccc(-c2ccco2)nc1SCC(=O)c1ccc(Cl)cc1	u	-6	-1	-1%[38.3 µM]	-20%	-3%
Cc1ccc(C(=O)Nc2ccc3c4c(cccc24)CC3)cc1[N+](=O)[O-]	8%	-81*	3	10%	u	3%
CCOC(=O)CSc1nc(N2CCOCC2)c2c(c1C#N)CC(C)(C)N(C)C2	18µM*	20	9	x	x	-3%
CC(=O)N1CCC2(CC1)CCN(c1ccccn1)CC2	u	x	x	2%	u	0%
CCOc1cc(CNc2ccc(S(N)(=O)=O)cc2)cc(Cl)c1OC	6%	u	x	0%	-3%	0%
CC(C)CN1C(=O)c2ccc(NC(=O)c3ccccc3F)cc2C1=O	u	-12	-6	8%[38.3 µM]	u	4%
